Read-out in assay [1]: C-C motif chemokine 2 (Homo sapiens) (UniProt P13500)
Put plainly: BSK_KF3CT_MCP1: BioMAP Diversity Plus: KF3CT Assay for Monocyte Chemoattractant Protein 1 (MCP1/CCL2) Biomarker Activity (AID 2283073). Particulars: primary human keratinocytes with fibroblasts; actives raise or lower the signal. The essentials:
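Biomarker MCP-1 is measured by ELISA in primary human keratinocytes co-cultured with foreskin fibroblasts, 24 h after chemical treatment; DMSO serves as the negative control and activity baseline.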

Read-out in assay [2]: Matrix Metallopeptidase 9 (MMP9), MMP9 (gene 4318)
In words: BSK_KF3CT_MMP9: BioMAP Diversity Plus: KF3CT Assay for Matrix Metallopeptidase 9 (MMP9) Biomarker Activity (AID 2283074).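 On AC50: MMP9 protein level quantified by ELISA in the co-culture.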 To be noted: primary human keratinocytes with fibroblasts; actives raise or lower the signal. An outline of the steps: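 Human keratinocyte and foreskin fibroblast co-culture exposed to chemicals for 24 h; MMP9 biomarker measured by ELISA, bidirectional fitting relative to DMSO; cytotoxicity tracked by SRB total protein staining in parallel cultures.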

Read-out in assay [3]: urokinase plasminogen activator (uPA), PLAU (gene 5328)
In words: BSK_KF3CT_uPA: BioMAP Diversity Plus: KF3CT Assay for urokinase plasminogen activator (uPA) Biomarker Activity (AID 2283075). To be noted: primary human keratinocytes with fibroblasts; actives raise or lower the signal. An outline of the steps:
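Primary human keratinocyte/foreskin fibroblast co-culture exposed to chemical; uPA measured by ELISA at 24 h. Bidirectional fit versus DMSO, with parallel SRB total-protein staining for cytotoxicity.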

Read-out in assay [4]: E-selectin (Homo sapiens) (UniProt P16581)
Put plainly: BSK_LPS_Eselectin: BioMAP Diversity Plus: LPS Assay for Eselectin Biomarker Activity (AID 2283077). To be noted: primary human HUVEC with PBMC; actives raise or lower the signal. An outline of the steps:
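Dose chemical onto LPS-driven HUVEC/PBMC co-culture; after 24 h, run ELISA for E-selectin; fit up- and down-going responses relative to DMSO control.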

Read-out in assay [5]: Interleukin-8 (IL8), CXCL8 (gene 3576)
Put plainly: BSK_LPS_IL8: BioMAP Diversity Plus: LPS Assay for Interleukin-8 (IL8) Biomarker Activity (AID 2283078). Particulars: primary human HUVEC with PBMC; actives raise or lower the signal. An outline of the steps:
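In this LPS system, chemical-treated human umbilical vein endothelium/PBMC co-cultures were harvested at 24 h for IL-8 ELISA.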

Assay [6] can be described thus: BSK_LPS_SRB: Viability Assessment in the BioMAP Diversity Plus: LPS Assay (AID 2283079).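 Further: total protein by sulforhodamine B absorbance as a cytotoxicity measure; measured one day after compound addition; fitted in both directions against DMSO so loss or gain of signal counts.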 Particulars: primary human HUVEC with PBMC. The essentials:
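Cytotoxicity endpoint in human endothelial–PBMC co-culture: 24 h exposure, then SRB (0.1%) staining, 560 nm read.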

Read-out in assay [7]: Interleukin-1 alpha (IL1a), IL1A (gene 3552)
In words: BSK_LPS_IL1a: BioMAP Diversity Plus: LPS Assay for Interleukin-1 alpha (IL1a) Biomarker Activity (AID 2283080). To be noted: primary human HUVEC with PBMC; actives raise or lower the signal. The essentials: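 Primary human HUVEC and PBMC co-culture stimulated with LPS is dosed and harvested at 24 h. Both increases and decreases in ELISA-measured IL-1a are scored relative to DMSO.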

Read-out in assay [8]: Monocyte Chemoattractant Protein-1 (MCP1), CCL2 (gene 6347)
In words: BSK_LPS_MCP1: BioMAP Diversity Plus: LPS Assay for Monocyte Chemoattractant Protein-1 (MCP1) Biomarker Activity (AID 2283081).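 On AC50: secreted MCP-1 protein quantified by ELISA in culture supernatant.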 Particulars: primary human HUVEC with PBMC; actives raise or lower the signal. An outline of the steps:
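Values derive from bidirectional fitting against DMSO of ELISA-measured MCP-1 in a human primary endothelial and mononuclear cell co-culture, 24 h after chemical addition under LPS activation.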

A short description of assay [9]: BSK_LPS_PGE2: BioMAP Diversity Plus: LPS Assay for Prostaglandin E2 (PGE2) Biomarker Activity (AID 2283082). Particulars: primary human HUVEC with PBMC; actives raise or lower the signal. The essentials: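 HUVEC plus human PBMC co-culture stimulated with LPS; secreted PGE2 quantified by ELISA 24 h after chemical dosing. Activity fitted bidirectionally against DMSO baseline; parallel SRB staining (0.1% SRB after 10% TCA fixation, 560 nm) flags overt cytotoxicity.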

Read-out in assay [10]: Macrophage colony-stimulating factor (MCSF), CSF1 (gene 1435)
Put plainly: BSK_LPS_MCSF: BioMAP Diversity Plus: LPS Assay for Macrophage colony-stimulating factor (MCSF) Biomarker Activity (AID 2283083). Particulars: primary human HUVEC with PBMC; actives raise or lower the signal. The essentials: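 Bidirectional fit versus DMSO of ELISA-measured M-CSF in co-cultured human umbilical vein endothelial cells and PBMC, sampled 24 h after dosing.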

Read-out in assay [11]: Tissue Factor, F3 (gene 2152)
In words: BSK_LPS_TissueFactor: BioMAP Diversity Plus: LPS Assay for Tissue Factor Biomarker Activity (AID 2283084). Particulars: primary human HUVEC with PBMC; actives raise or lower the signal. The essentials: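 Read-out: CD142 ELISA, 24 h. System: LPS-driven human endothelial/PBMC co-culture. Analysis: up- or down-signal fitted against DMSO.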

Read-out in assay [12]: Tumor necrosis factor (Homo sapiens) (UniProt P01375)
In words: BSK_LPS_TNFa: BioMAP Diversity Plus: LPS Assay for Tumour Necrosis Factor alpha (TNFa) Biomarker Activity (AID 2283085). Particulars: primary human HUVEC with PBMC; actives raise or lower the signal. The essentials:
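Human umbilical vein endothelial cells co-cultured with PBMC and stimulated with LPS. TNFa was measured by ELISA 24 h after chemical dosing, fitted bidirectionally relative to DMSO.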

Read-out in assay [13]: Vascular cell adhesion molecule 1 (VCAM1), VCAM1 (gene 7412)
In words: BSK_LPS_VCAM1: BioMAP Diversity Plus: LPS Assay for Vascular cell adhesion molecule 1 (VCAM1) Biomarker Activity (AID 2283086). To be noted: primary human HUVEC with PBMC; actives raise or lower the signal. The essentials:
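Human umbilical vein endothelial cells co-cultured with PBMC and stimulated with LPS; VCAM-1 measured by ELISA 24 h after dosing. Bidirectional curve fitting against DMSO baseline; cytotoxicity tracked in parallel by SRB total-protein staining.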

Read-out in assay [14]: CD38, CD38 (gene 952)
Put plainly: BSK_SAg_CD38: BioMAP Diversity Plus: SAg Assay for CD38 Biomarker Activity (AID 2283087). Particulars: primary human HUVEC with PBMC; actives raise or lower the signal. The essentials:
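Human HUVEC plus PBMC co-culture stimulated with superantigen; CD38 measured by ELISA 24 h after chemical dosing. Fluorescence read-out, bidirectional fit against DMSO; cytotoxicity tracked in parallel by SRB and Alamar Blue.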

Read-out in assay [15]: CD40, CD40 (gene 958)
In words: BSK_SAg_CD40: BioMAP Diversity Plus: SAg Assay for CD40 Biomarker Activity (AID 2283088). Particulars: primary human HUVEC with PBMC; actives raise or lower the signal. An outline of the steps:
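Endpoint derived by fitting increases or decreases versus DMSO controls. CD40 is detected by fluorescence ELISA in a human vascular co-culture of endothelium and PBMC at 24 h.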

Read-out in assay [16]: CD69, CD69 (gene 969)
Put plainly: BSK_SAg_CD69: BioMAP Diversity Plus: SAg Assay for CD69 Biomarker Activity (AID 2283089).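 On AC50: cell surface CD69 protein quantified by ELISA with fluorescence detection.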 To be noted: primary human HUVEC with PBMC; actives raise or lower the signal. The essentials: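 Values derive from bidirectional fitting relative to DMSO vehicle. Cells: umbilical vein endothelium plus peripheral blood mononuclear cells, treated 24 h before fluorescent ELISA for CD69.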

Read-out in assay [17]: Monocyte Chemoattractant Protein-1 (MCP1), CCL2 (gene 6347)
Put plainly: BSK_SAg_MCP1: BioMAP Diversity Plus: SAg Assay for Monocyte Chemoattractant Protein-1 (MCP1) Biomarker Activity (AID 2283090). Particulars: primary human HUVEC with PBMC; actives raise or lower the signal. An outline of the steps:
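MCP-1 levels in the endothelial–PBMC SAg co-culture were quantified by ELISA at 24 h post-dosing; both increases and decreases versus DMSO scored. Cytotoxicity monitored by SRB total protein in parallel cultures.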

Read-out in assay [18]: E-selectin (Homo sapiens) (UniProt P16581)
Put plainly: BSK_SAg_Eselectin: BioMAP Diversity Plus: SAg Assay for Eselectin Biomarker Activity (AID 2283091). Particulars: primary human HUVEC with PBMC; actives raise or lower the signal. An outline of the steps: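 Endpoint values derive from bidirectional fitting relative to DMSO, using ELISA-measured E-selectin in a human vascular co-culture (umbilical vein endothelium plus PBMC) sampled 24 h after dosing.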

Read-out in assay [19]: CD40, CD40 (gene 958)
In words: BSK_LPS_CD40: BioMAP Diversity Plus: LPS Assay for CD40 Biomarker Activity (AID 2283076). To be noted: primary human HUVEC with PBMC; actives raise or lower the signal. The essentials:
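Using a multiplexed primary human co-culture (umbilical vein endothelium plus PBMC), CD40 was read by ELISA 24 h after dosing, with cytotoxicity tracked by sulforhodamine B staining of parallel cultures and activity fitted bidirectionally versus DMSO.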

Read-out in assay [20]: Monokine induced gamma interferon (MIG), CXCL9 (gene 4283)
Put plainly: BSK_SAg_MIG: BioMAP Diversity Plus: SAg Assay for Monokine induced gamma interferon (MIG) Biomarker Activity (AID 2283092). Particulars: primary human HUVEC with PBMC; actives raise or lower the signal. The essentials: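 Values reflect bidirectional fitting of ELISA-measured MIG against DMSO vehicle, taken 24 h after dosing of a co-culture of human umbilical vein endothelial cells and peripheral blood mononuclear cells.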

The results in this text go back to PubChem BioAssay (EPA / NIEHS).

SMILES strings stand for the structures. Calls of active or inactive are those of the source. How the source made its calls: active means hit-call score of the fitted dose curve at least 0.9, where 1 is the maximum; inactive means score below 0.9.

Tumor necrosis factor (Homo sapiens), sequence (P01375 whole entry, looked up): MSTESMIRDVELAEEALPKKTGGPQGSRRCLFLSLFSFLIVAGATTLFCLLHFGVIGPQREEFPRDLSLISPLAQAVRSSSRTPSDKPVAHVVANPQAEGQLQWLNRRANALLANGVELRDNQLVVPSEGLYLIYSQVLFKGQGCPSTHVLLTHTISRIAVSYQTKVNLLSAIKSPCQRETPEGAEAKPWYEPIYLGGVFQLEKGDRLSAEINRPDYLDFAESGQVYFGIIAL
E-selectin (Homo sapiens), sequence (P16581 whole entry, looked up): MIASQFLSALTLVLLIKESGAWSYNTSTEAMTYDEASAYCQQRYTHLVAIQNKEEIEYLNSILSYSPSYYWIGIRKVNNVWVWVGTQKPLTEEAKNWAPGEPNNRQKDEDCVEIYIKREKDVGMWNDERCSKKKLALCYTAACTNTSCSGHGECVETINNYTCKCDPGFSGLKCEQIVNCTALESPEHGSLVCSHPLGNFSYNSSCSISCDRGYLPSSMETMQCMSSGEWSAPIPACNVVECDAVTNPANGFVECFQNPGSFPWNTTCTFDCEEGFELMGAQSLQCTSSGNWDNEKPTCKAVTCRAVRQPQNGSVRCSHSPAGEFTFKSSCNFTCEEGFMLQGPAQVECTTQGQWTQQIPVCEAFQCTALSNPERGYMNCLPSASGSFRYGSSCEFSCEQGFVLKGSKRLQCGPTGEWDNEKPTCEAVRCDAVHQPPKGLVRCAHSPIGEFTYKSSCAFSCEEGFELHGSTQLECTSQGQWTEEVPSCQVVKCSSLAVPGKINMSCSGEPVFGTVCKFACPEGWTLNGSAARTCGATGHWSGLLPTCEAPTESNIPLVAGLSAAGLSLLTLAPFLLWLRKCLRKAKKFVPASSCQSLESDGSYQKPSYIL

As for `c1ccc(C[n+]2cccc3ccccc32)cc1`, the result in assay [1], in assay [2], in [3], in assay [4], in assay [5] and in [6] was inactive. For the same compound, the result in assay [7], in [8], in assay [9], in assay [10], in [11] and in assay [12] was inactive. The outcome in assay [13], in assay [14], in [15], in assay [16], in assay [17] and in assay [18] was inactive.
On to `CCCC(=O)OCCC(C)C`, for which the outcome in [1], in [2], in assay [3], in assay [19], in assay [4] and in assay [5] was inactive. Moreover, the outcome in assay [6], in [7], in assay [8], in assay [9], in [10] and in assay [11] was inactive. Also, the result in assay [12], in [13], in assay [14], in assay [15], in assay [16] and in assay [17] was inactive. Also, the result in assay [18] was inactive.
As to `NCc1cccc(C2CCN(C(=O)c3ccc(C#Cc4ccccc4F)o3)CC2)c1`, the AC50 in [1] is 20 µM (active); in assay [2], 11.3 µM (active); in assay [3], 11.1 µM (active); in assay [19], 8.42 µM (active); in assay [4], 35.6 µM (active); in assay [5], 25.8 µM (active). For the same compound, the AC50 in [6] is 15.3 µM (active); in assay [7], 17.1 µM (active); in assay [8] it was 16.1 µM (active); in assay [10], 26 µM (active); in assay [11], 28.2 µM (active); in [12], 27.7 µM (active). For the same compound, the AC50 in assay [13] was 24.6 µM (active); in [14], 17.4 µM (active); in [15], 15.3 µM (active); in [16] it was 22.1 µM (active); in assay [17] it was 28 µM (active); in [18] it was 23.8 µM (active). In assay [20], the AC50 was 35.1 µM (active). For the same compound, in assay [9], the outcome was inactive.
